Shown are actives, neighbours in structure and some others; about 2.2% of the full set was active somewhere.
TLR4 MyD88 comp: blocks binding of human TLR4 to MyD88. O00206+Q99836. HeLa CL3-4 TLR4/MyD88 BLA complementation, FRET ratio. inhibition, % at 8.4 µM. 200,000 compounds, 0.18% hits; in the data active = inhibition above about 25%;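 also: 0% = vehicle and 100% = reference inhibitor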
TLR9-MyD88 block: TLR9-MyD88 interaction inhibition; Q9NR96+Q99836; CHO BLA complementation TLR9-MyD88, CCF4 FRET ratio; inhibition, % at 4.98 µM; 340,000 compounds, 0.21% hits;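 active = inhibition above the mean over all tested compounds plus 3 SD, cut at about 21% in these data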;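 also: 0% = DMSO only wells and 100% = clavulanate BLA inhibitor control wells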
ANO1 block: inhibitors of mouse TMEM16A calcium-activated chloride channel | Q8BHY3 | HEK293 TMEM16A/YFP iodide influx fluorescence, ionomycin | normalized B-score (activity score, 25-100; higher = stronger inhibition) at 10 µM | 310,000 compounds, 1.2% hits;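 active = ratio plate-corrected score three or more library SD toward inhibition, starting fluorescence score within five deviations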;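 also: score derived from kinetic fluorescence span divided by baseline fluorescence per well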
NOD2 RIPK2 PPI: inhibitors of human NOD2-RIPK2 interaction | 360,000 compounds, 0.38% hits | inhibition, % at 4.98 µM | AID 624267 | O43353 | CHO BLA complementation NOD2-RIPK2, CCF4 ratio; in the data active = inhibition above about 21%;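 also: 0% = vehicle only and 100% = reference blocker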
ANO1 activ: mouse TMEM16A channel activation, primary screen; Q8BHY3; HEK293 TMEM16A/YFP-H148Q/I152L, iodide quench fluorescence; stronger effect = lower value; B-score at 10 µM; 340,000 compounds, 0.3% hits;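 active = fluorescence-ratio B-score plate-corrected deviation score at least 3 library SD below zero, with starting fluorescence score within 5 deviations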;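 also: channel opened by trigger with iodide after compound preincubation; score built on the fluorescence ratio of max minus min over baseline; more negative score means more quench and so TMEM16A activation or potentiation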
GRK2 aptamer HTS: inhibitors of human GRK2 displacing RNA aptamer; inhibition of aptamer binding, % at 10 µM; bead flow cytometry, FAM-aptamer displacement from GRK2; P25098; 330,000 compounds, 0.59% hits;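 active = inhibition of aptamer binding above 40%, roughly 3 SD of noise, on plates passing a quality check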;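 also: median bead fluorescence of bound FAM aptamer so fluorescent compounds give negative values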
TMEM16A reconf: TMEM16A (mouse) chloride channel inhibition, re-confirmation; shares compounds with ANO1 block; HEK293 TMEM16A/YFP-H148Q, iodide quench fluorescence; ionomycin added to raise cell calcium; inhibition, % at 10 µM; 2,300 compounds, 39% hits;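 active = mean duplicate percent inhibition, scaled so buffer wells are 0 and the reference blocker 100, over three buffer SD above buffer mean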
TMEM16A Ca cntr: alters calcium mobilization in TMEM16A HEK293 cells, counter-screen | shares compounds with ANO1 block | TMEM16A/YFP HEK293, Fluo4 calcium mobilization | calcium response (% of ionomycin), % at 10 µM | 2,300 compounds, 2% hits | AID 652231;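 active = duplicate-averaged calcium signal over 20% of the ionomycin maximum, relative to buffer baseline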;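 also: each well's signal is peak minus trough fluorescence divided by its pre-addition baseline; 0% = buffer wells and 100% = ionomycin wells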
Parental YFP cnt: counter-screen for TMEM16A inhibitors: effect in parental YFP-HEK293 cells; AID 652233; shares compounds with ANO1 block; 2,300 tested, under 10 active; iodide YFP quench, ionomycin; YFP ratio F(max-min)/F0 at 10 µM;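 active = yellow fluorescent protein signal ratio exceeding the buffer control mean by over 5 SD of those controls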;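 also: ratio is mean of duplicate wells from kinetic YFP trace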
ClC-1 inh: selectivity of TMEM16A inhibitors: inhibition of rat ClC-1 chloride channel. shares compounds with ANO1 block. CHO ClC-1-YFP, iodide influx fluorescence quench; iodide control reads 0, buffer control 100. ratio percent, % at 10 µM. 2,300 tested, under 10 active;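 active = duplicate-mean ratio percent above the mean of iodide-only control wells, which defines zero, plus 5 of their SD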;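 also: higher percent means stronger block of ClC-1 iodide influx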
Target sequence (P35524 whole entry, looked up): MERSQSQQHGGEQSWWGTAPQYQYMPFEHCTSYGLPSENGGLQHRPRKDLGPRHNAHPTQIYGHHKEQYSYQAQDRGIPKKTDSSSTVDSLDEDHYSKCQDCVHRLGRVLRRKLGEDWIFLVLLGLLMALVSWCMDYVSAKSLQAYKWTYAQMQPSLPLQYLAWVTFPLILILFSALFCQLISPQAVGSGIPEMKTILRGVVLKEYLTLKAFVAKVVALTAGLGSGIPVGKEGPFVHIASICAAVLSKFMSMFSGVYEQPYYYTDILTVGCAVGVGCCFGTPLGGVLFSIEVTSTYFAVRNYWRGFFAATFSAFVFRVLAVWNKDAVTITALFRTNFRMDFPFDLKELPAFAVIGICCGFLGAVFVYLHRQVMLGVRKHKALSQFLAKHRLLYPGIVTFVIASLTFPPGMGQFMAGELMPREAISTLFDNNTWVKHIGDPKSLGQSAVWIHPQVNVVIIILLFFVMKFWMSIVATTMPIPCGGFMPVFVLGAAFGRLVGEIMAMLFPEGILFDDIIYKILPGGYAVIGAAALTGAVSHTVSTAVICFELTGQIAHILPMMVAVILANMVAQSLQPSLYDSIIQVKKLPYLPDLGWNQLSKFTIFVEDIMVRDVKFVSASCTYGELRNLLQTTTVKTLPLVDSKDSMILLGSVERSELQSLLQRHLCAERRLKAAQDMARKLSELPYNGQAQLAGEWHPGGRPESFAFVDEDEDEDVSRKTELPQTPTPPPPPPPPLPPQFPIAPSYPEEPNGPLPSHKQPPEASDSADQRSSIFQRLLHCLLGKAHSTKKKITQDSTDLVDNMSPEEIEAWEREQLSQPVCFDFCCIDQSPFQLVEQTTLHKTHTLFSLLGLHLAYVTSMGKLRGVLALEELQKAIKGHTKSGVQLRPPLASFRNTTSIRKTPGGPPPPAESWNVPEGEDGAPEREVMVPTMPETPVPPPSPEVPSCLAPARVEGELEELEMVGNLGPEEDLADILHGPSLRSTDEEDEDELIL
Numbers without * were called inactive; i = inactive; x = no result shown.

SMILES | TLR4 MyD88 comp | TLR9-MyD88 block | ANO1 block | NOD2 RIPK2 PPI | ANO1 activ | GRK2 aptamer HTS | TMEM16A reconf | TMEM16A Ca cntr | Parental YFP cnt | ClC-1 inh
CCOC(=O)c1c(C)c(C(=O)N2CCN(C(=O)c3ccco3)CC2)c(C)n1C | -3 | -10 | 100* | 1 | i | 1 | i | i | -1 | 0
CCCSc1nsc(NC(=O)Nc2ccc(F)cc2F)n1 | x | -8 | 100* | 9 | i | 0 | 66%* | i | -0.82 | -24
CC1CC(C)CN(CCCNC(=O)c2ccc3nc(N4CCCCC4)sc3c2)C1 (centres undefined) | x | -2 | 100* | 1 | i | 0 | i | i | -1.1 | -20
COc1cc(CNS(=O)(=O)c2ccc3c(c2)CC(C)N3C(=O)C2CCC2)cc(OC)c1OC (centres undefined) | x | -3 | 25* | 0 | i | 1 | i | i | -1 | -13
CC(C)c1ccc(S(=O)(=O)/N=C2\C=C(NS(=O)(=O)c3ccccc3)C(=O)c3ccccc32)cc1 | x | -5 | 100* | -9 | i | 1 | 91%* | i | -0.92 | -24
O=C(CN1CCC(n2nnc3cc(F)ccc32)CC1)NCc1ccco1 | 0 | 2 | i | -13 | i | 2 | x | x | x | x
COc1ccc(CN(C)C(=O)c2cc(S(=O)(=O)Nc3ccccc3F)ccc2C)c(OC)c1 | x | -11 | i | 2 | i | 6 | x | x | x | x
C#CCNC(=O)C[C@@H]1C[C@@]2(C(=O)OCC)CCCC=C2N(CCC2=CCCCC2)C1=O | x | x | x | 7 | x | x | x | x | x | x
Cc1cc(/C=N/n2cnnc2)c(C)n1-c1ccc(OCc2ccc(F)cc2)cc1 | 2 | 2 | 100* | -8 | i | 0 | i | i | -1.1 | -18
C[C@@H](C(=O)Nc1ccc2ccccc2c1)[C@H]1C[C@]1(C)[C@H](NC(=O)c1cnccn1)c1ccccc1 | -3 | 13 | i | 13 | i | x | i | i | -1.2 | -9
Cc1cccc2nc(-c3cccnc3)c(Nc3ccccc3)n12 | 4 | 2 | 100* | 8 | i | 0 | 35%* | i | -0.98 | -26
O=C(C1CCCN(S(=O)(=O)c2cccnc2)C1)N1CCN(c2ccccn2)CC1 (centres undefined) | -3 | -8 | i | -14 | i | 2 | x | x | x | x
CCC(C)(C)NC(=O)C(c1ccccn1)N(C(=O)c1csnn1)C1CCCCC1 (centres undefined) | -12 | 11 | i | -14 | i | 0 | x | x | x | x
CCN(Cc1ccccc1)S(=O)(=O)c1ccc2oc(C(=O)O)c(C)c2c1 | 4 | 4 | 25* | -3 | i | 1 | i | i | -1.2 | 2
C=C(c1ccc(O)cc1)c1ccc(O)cc1 | -5 | -10 | 100* | -11 | i | 3 | 24%* | i | -1.1 | -15
Cc1ccc(-n2nc3c(=O)n(C(C)C(=O)NCCC4=CCCCC4)nc(C)c3c2C)cc1 (centres undefined) | x | -8 | 25* | -5 | i | 0 | i | i | -1.3 | -4
COc1cc(C)c(CN2CCN(CC(=O)Nc3ccccc3C(=O)NC3CC3)CC2)cc1OC | x | -11 | x | -5 | i | 0 | x | x | x | x
CCOc1cc(-c2ccc(N)c(OCC)c2)ccc1N | -3 | 1 | i | 4 | i | 0 | i | i | -0.71 | 4
CCc1ccc(CN(C)C(=O)c2cc(COc3cccc4cnccc34)on2)cc1 | x | 17 | 100* | 7 | i | 2 | 22%* | i | -1.3 | -22
CC(C)COc1ccc(C2NC(=O)NC2=O)cc1 (centres undefined) | 0 | -1 | 100* | 1 | i | 1 | i | i | -0.92 | -3
Cc1ccc(C2CC2C(=O)NNC(=S)Nc2cccc(Cl)c2)cc1 (centres undefined) | -11 | -2 | 25* | -1 | i | 0 | 23%* | i | -1 | -13
CN(c1ccccc1)S(=O)(=O)c1ccc(C(=O)Nc2nnc(-c3ccc(F)cc3)o2)cc1 | -3 | x | 100* | x | x | 0 | 18%* | i | -1 | -8
COc1ccc2[nH]cc(CCNS(=O)(=O)c3ccc(F)cc3)c2c1 | 4 | -20 | 25* | -8 | i | 6 | i | i | -1 | -8
COc1ccc2c(c1)CCc1c(C(=O)NC3CCCCC3)noc1-2 | 5 | 0 | 100* | -2 | i | 0 | i | i | -0.84 | -4
O=C(Nc1ccccc1C(=O)Nc1nccs1)c1ccccc1 | x | x | x | -7 | x | x | x | x | x | x
SMILES | TLR4 MyD88 comp | TLR9-MyD88 block | ANO1 block | NOD2 RIPK2 PPI | ANO1 activ | GRK2 aptamer HTS | TMEM16A reconf | TMEM16A Ca cntr | Parental YFP cnt | ClC-1 inh
COc1ccc(S(=O)(=O)NCc2ccc(C(=O)NCCN(C)Cc3ccccc3)cc2)cc1 | x | x | x | -9 | x | x | x | x | x | x
O=C(NCC1CCCN(Cc2ccc3c(c2)OCCO3)C1)c1ccc2c(c1)OCO2 (centres undefined) | x | -13 | i | -5 | i | 0 | x | x | x | x
CN(C)c1ncc(S(=O)(=O)c2ccccc2)c(-c2ccccc2Cl)n1 | -9 | 6 | 100* | 4 | i | 1 | i | i | -1 | -10
CN1CCN(/N=C/c2ccc(N(c3ccccc3)c3ccccc3)cc2)CC1 | 6 | 3 | 100* | 7 | i | 0 | 32%* | i | -0.93 | -3
CN1C(=O)/C(=C/c2ccc(OC(=O)c3ccco3)cc2)SC1=S | x | 16 | i | -7 | i | 0 | i | i | -1.2 | -22
CCC(=O)N1Cc2cc(C(=O)Nc3nccs3)nc(-c3cccc(-c4ccccc4OC)c3)c2[C@@H]1CCO | x | x | x | -22 | x | x | x | x | x | x
O=C(COC(=O)c1cccc(NC(=O)c2ccco2)c1)c1ccc(Br)cc1 | 1 | -1 | 100* | -11 | i | 0 | i | i | -0.93 | -10
O=C(NC1CCCC1)c1nc(-c2ccco2)oc1-c1ccccc1 | x | x | x | -7 | x | x | x | x | x | x
COCCn1c(C)cc(C(=O)CSc2ncn[nH]2)c1C | -7 | 1 | 100* | -1 | i | 1 | i | i | -1.1 | -7
CC1CCN(S(=O)(=O)c2cccc(C(=O)Nc3ccccc3)c2)CC1 | -3 | 17 | i | 2 | i | 2 | x | x | x | x
N#CC(c1ccc(F)cc1)c1ccc(C(=O)c2ccc(F)cc2)cc1 (centres undefined) | -1 | -3 | 100* | -9 | i | 2 | 28%* | i | -0.88 | -14

Source: PubChem BioAssay (several laboratories)
